# Data published in article PMC7862700, “An all-to-all approach to the identification of sequence-specific readers for epigenetic DNA modifications on cytosine”.
# Tests used:
# Experiment in all cases: DAPPL (digital affinity profiling via proximity ligation, sequencing); 10 mM Tris-HCl pH 7.5, 50 mM NaCl, 1 mM DTT, 4% glycerol, room temperature, 30 min; GST-TFs on glutathione beads, 16-mer random dsDNA library, 0.1% formaldehyde crosslink after washing; high values mean tight binding
# [1] = target: T1, FLI1 (Homo sapiens, UniProt Q01543 1-452); conditions: protein: recombinant; tags: N-terminal GST; dsDNA, one strand shown
# T1 sequence: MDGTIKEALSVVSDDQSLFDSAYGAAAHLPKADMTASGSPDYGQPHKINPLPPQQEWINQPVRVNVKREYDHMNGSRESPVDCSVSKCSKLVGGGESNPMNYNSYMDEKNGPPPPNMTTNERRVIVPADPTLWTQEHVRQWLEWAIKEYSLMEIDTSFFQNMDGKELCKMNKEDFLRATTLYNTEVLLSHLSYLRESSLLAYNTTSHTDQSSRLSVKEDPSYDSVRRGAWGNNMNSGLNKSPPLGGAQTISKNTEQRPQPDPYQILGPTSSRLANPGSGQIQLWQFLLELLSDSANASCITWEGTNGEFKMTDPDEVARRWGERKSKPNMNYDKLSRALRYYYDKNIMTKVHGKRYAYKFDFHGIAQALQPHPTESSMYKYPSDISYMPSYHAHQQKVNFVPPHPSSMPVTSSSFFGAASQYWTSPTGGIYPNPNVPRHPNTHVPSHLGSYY
# Summary of the method: (§1)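 Human transcription factors fused to GST were expressed in yeast, captured on glutathione beads, given DNA barcodes and pooled with a GST-only negative control. Pools were incubated with 200 nmole of a 16-mer random double-stranded DNA library in Tris/NaCl/DTT/glycerol buffer at room temperature for 30 min. They were then washed, crosslinked with 0.1% formaldehyde, proximity-ligated (BsaI/T4 ligase, 1 h, 37 °C), PCR-amplified and sequenced on an Illumina NextSeq500. Binding signal is each 6-mer's read frequency for a factor divided by its frequency for the GST control.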
# [2] = target: T2, ELK1 (Homo sapiens, UniProt P19419 1-428); conditions: protein: recombinant; tags: N-terminal GST; dsDNA, one strand shown
# T2 sequence: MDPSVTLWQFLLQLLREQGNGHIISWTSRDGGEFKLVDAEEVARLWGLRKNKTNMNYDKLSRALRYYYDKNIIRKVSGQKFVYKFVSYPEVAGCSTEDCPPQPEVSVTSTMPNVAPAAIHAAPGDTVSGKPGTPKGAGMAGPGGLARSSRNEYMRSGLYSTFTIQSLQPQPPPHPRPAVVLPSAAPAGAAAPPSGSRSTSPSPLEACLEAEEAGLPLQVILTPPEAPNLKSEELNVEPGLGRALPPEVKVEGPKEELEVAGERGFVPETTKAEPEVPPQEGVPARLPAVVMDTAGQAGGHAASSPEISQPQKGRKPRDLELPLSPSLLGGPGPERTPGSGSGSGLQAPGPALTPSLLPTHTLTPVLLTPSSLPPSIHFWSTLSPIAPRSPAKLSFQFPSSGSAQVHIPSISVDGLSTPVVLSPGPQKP
# Summary of the method: as §1
# [3] = target: T3, GABPA (Homo sapiens, UniProt Q06546 1-454); conditions: protein: recombinant; tags: N-terminal GST; dsDNA, one strand shown
# T3 sequence: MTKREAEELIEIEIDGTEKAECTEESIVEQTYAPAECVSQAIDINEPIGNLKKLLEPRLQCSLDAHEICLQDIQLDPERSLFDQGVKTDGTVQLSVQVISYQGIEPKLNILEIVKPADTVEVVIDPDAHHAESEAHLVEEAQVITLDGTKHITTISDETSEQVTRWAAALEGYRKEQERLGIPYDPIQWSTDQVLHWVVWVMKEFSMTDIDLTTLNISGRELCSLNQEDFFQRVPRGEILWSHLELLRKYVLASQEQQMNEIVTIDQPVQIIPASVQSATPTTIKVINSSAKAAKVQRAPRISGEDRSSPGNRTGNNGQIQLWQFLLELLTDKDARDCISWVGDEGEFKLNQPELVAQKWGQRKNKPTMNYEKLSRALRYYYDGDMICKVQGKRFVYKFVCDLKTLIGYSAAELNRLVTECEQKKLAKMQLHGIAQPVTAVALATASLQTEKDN
# Summary of the method: as §1
# [4] = target: T4, ERG (Homo sapiens, UniProt P11308 1-479); conditions: protein: recombinant; tags: N-terminal GST; dsDNA, one strand shown
# T4 sequence: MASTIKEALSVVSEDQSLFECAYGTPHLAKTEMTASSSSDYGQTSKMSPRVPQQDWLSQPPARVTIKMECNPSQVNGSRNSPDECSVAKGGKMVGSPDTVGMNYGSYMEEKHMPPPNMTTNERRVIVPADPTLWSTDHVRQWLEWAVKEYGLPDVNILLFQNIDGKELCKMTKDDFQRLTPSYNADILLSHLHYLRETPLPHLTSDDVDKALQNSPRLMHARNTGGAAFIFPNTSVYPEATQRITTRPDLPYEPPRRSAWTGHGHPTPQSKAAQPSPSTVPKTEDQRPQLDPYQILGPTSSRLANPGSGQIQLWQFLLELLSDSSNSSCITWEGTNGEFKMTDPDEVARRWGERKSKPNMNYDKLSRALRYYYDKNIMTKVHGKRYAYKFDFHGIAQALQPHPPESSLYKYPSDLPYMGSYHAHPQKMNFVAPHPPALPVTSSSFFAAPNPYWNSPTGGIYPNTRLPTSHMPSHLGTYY
# Summary of the method: as §1
# [5] = target: ELF1 (Homo sapiens, UniProt P32519 1-619); conditions: protein: recombinant; tags: N-terminal GST; dsDNA, one strand shown
# Summary of the method: as §1
# [6] = target: T5, EHF (Homo sapiens, UniProt Q9NZC4 1-300); conditions: protein: recombinant; tags: N-terminal GST; dsDNA, one strand shown
# T5 sequence: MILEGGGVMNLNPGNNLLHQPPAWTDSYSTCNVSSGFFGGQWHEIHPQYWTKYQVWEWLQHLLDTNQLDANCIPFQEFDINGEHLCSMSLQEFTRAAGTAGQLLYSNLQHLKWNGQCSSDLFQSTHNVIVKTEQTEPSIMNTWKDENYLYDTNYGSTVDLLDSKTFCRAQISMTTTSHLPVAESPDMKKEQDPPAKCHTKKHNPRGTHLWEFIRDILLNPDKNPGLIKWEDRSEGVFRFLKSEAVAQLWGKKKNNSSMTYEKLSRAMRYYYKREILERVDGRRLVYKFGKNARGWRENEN
# Summary of the method: as §1
# [7] = target: SPI1 (Homo sapiens, UniProt P17947 1-270); conditions: protein: recombinant; tags: N-terminal GST; dsDNA, one strand shown
# Summary of the method: as §1
# [8] = target: SPIB (Homo sapiens, UniProt Q01892 1-262); conditions: protein: recombinant; tags: N-terminal GST; dsDNA, one strand shown
# Summary of the method: as §1
# [9] = target: T6, ELK3 (Homo sapiens, UniProt P41970 1-407); conditions: protein: recombinant; tags: N-terminal GST; dsDNA, one strand shown
# T6 sequence: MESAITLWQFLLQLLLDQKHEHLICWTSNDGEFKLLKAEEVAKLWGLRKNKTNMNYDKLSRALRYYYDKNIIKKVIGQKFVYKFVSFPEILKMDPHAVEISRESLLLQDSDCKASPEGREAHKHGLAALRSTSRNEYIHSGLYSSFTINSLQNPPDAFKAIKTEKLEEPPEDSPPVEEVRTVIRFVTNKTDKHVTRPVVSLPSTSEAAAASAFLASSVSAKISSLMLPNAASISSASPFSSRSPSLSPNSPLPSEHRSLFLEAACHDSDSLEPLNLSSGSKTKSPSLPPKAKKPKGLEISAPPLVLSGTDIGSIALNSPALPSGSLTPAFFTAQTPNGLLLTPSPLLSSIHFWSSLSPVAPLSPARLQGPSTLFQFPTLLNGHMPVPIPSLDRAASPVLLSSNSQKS
# Summary of the method: as §1
# [10] = target: T7, FEV (Homo sapiens, UniProt Q99581 1-238); conditions: protein: recombinant; tags: N-terminal GST; dsDNA, one strand shown
# T7 sequence: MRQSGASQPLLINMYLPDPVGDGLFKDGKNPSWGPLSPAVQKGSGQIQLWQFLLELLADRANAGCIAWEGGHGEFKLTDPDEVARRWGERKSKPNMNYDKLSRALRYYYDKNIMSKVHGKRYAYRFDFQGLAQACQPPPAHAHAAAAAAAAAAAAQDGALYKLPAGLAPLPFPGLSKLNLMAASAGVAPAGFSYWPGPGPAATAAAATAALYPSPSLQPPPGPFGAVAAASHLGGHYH
# Summary of the method: as §1
# [11] = target: ETV5 (Homo sapiens, UniProt P41161 1-510); conditions: protein: recombinant; tags: N-terminal GST; dsDNA, one strand shown
# Summary of the method: as §1
# [12] = target: HSF1 (Homo sapiens, UniProt Q00613 1-529); conditions: protein: recombinant; tags: N-terminal GST; chain copies: 3; dsDNA, one strand shown
# Summary of the method: as §1
# [13] = target: T8, SPIC (Homo sapiens, UniProt Q8N5J4 1-248); conditions: protein: recombinant; tags: N-terminal GST; dsDNA, one strand shown
# T8 sequence: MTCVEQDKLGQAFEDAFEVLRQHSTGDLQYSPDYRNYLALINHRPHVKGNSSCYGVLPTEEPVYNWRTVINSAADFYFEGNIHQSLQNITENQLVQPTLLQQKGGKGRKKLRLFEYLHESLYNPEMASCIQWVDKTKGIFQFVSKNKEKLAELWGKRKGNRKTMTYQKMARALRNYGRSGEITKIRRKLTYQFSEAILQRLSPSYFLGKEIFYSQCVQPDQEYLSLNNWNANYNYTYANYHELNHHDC
# Summary of the method: as §1
# [14] = target: ELF4 (Homo sapiens, UniProt Q99607 1-663); conditions: protein: recombinant; tags: N-terminal GST; dsDNA, one strand shown
# Summary of the method: as §1
# [15] = target: T9, ELK4 (Homo sapiens, UniProt P28324-2 1-405); conditions: protein: recombinant; tags: N-terminal GST; dsDNA, one strand shown
# T9 sequence: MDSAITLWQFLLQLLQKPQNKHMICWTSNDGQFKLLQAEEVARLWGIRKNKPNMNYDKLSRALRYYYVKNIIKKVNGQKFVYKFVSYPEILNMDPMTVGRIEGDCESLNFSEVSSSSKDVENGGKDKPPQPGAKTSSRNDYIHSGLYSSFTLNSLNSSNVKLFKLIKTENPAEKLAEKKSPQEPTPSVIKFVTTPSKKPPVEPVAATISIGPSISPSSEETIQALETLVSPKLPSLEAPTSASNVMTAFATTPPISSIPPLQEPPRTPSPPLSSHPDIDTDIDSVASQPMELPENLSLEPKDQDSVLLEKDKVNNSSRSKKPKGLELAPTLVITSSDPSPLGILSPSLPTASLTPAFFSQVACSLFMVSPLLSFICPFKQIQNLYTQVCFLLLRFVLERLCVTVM
# Summary of the method: as §1
# [16] = target: T10, ETV2 (Homo sapiens, UniProt O00321 1-342); conditions: protein: recombinant; tags: N-terminal GST; dsDNA, one strand shown
# T10 sequence: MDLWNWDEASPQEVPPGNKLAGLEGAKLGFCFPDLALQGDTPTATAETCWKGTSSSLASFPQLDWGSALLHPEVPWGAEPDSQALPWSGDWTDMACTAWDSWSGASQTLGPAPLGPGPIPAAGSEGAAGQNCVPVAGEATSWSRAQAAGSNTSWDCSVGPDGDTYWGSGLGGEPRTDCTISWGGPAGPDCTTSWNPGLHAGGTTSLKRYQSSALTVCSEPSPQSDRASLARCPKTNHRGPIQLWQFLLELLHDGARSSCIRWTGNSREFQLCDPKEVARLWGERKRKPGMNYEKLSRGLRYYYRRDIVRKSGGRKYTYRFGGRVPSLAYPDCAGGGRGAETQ
# Summary of the method: as §1
# [17] = target: T11, ELF3 (Homo sapiens, UniProt P78545 1-371); conditions: protein: recombinant; tags: N-terminal GST; dsDNA, one strand shown
# T11 sequence: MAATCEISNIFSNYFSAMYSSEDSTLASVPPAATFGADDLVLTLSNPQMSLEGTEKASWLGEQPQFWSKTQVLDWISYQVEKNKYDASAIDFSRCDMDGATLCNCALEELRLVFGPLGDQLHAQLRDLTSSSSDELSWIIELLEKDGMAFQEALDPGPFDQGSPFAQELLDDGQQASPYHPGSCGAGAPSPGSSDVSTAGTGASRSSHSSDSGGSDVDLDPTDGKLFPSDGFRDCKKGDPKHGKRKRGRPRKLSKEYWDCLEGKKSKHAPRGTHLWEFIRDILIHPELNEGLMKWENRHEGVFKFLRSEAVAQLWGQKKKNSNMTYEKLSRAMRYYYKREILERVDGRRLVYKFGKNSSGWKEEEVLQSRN
# Summary of the method: as §1
# [18] = target: CRX (Homo sapiens, UniProt O43186 1-299); conditions: protein: recombinant; tags: N-terminal GST; dsDNA, one strand shown
# Summary of the method: as §1
# [19] = target: ETV1 (Homo sapiens, UniProt P50549 1-477); conditions: protein: recombinant; tags: N-terminal GST; dsDNA, one strand shown
# Summary of the method: as §1
# Chain of CRX (O43186 whole entry): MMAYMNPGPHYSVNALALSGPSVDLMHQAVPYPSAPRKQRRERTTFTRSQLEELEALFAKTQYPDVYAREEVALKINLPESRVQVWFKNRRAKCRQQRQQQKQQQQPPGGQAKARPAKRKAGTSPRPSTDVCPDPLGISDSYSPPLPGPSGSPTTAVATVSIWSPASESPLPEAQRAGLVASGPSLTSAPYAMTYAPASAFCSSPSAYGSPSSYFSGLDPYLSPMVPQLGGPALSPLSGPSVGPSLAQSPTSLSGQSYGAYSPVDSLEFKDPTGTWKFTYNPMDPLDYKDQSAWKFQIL
# Chain of ETV5 (P41161 whole entry): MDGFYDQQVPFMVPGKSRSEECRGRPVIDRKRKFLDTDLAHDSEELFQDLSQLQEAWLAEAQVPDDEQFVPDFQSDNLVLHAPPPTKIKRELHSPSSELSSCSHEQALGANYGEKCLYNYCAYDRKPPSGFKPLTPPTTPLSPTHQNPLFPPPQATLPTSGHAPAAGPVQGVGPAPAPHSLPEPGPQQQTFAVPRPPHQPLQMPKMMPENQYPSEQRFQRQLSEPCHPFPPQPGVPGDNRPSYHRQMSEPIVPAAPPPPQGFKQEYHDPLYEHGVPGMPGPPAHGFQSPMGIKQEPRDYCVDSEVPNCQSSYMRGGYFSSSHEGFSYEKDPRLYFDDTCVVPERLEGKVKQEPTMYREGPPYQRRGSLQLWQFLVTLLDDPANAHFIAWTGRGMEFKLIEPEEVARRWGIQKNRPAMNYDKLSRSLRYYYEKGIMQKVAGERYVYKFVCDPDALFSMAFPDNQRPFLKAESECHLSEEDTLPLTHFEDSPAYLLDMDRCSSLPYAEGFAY
# Chain of ELF1 (P32519 whole entry): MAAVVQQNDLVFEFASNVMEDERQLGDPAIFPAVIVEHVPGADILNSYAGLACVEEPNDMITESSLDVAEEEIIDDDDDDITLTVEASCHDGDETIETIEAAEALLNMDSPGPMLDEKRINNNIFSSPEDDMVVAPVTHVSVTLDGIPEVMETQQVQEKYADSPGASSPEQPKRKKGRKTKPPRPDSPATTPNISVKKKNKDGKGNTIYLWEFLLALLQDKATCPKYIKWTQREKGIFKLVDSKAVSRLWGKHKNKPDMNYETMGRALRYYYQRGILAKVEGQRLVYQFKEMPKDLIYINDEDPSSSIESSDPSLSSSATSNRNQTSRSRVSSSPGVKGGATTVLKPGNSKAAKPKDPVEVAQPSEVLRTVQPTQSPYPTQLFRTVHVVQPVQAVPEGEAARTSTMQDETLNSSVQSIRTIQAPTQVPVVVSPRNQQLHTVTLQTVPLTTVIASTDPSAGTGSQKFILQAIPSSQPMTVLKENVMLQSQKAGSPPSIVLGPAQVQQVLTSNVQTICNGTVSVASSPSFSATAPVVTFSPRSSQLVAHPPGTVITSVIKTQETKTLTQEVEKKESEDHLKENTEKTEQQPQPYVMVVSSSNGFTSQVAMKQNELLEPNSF
# Chain of SPIB (Q01892 whole entry): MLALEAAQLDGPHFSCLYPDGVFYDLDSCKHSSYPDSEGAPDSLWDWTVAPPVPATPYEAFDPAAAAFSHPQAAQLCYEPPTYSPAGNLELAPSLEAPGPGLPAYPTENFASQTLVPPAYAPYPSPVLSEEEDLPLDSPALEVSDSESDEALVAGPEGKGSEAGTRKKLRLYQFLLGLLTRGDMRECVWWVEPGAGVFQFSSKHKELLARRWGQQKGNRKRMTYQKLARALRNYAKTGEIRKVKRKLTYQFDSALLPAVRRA
# Chain of HSF1 (Q00613 whole entry): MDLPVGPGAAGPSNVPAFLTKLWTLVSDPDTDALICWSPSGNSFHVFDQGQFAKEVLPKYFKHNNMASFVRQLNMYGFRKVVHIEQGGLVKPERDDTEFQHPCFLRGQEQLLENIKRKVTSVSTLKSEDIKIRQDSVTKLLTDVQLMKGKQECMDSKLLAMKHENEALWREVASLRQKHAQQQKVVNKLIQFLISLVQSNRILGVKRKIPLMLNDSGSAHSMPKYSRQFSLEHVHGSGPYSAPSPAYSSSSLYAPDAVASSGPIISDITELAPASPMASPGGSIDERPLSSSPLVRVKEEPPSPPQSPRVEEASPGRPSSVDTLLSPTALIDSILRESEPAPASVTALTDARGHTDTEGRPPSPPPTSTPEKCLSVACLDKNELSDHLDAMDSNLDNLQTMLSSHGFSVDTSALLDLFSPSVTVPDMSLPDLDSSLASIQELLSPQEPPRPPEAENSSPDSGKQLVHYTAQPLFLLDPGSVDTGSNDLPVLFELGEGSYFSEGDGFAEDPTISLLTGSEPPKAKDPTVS
# Chain of ELF4 (Q99607 whole entry): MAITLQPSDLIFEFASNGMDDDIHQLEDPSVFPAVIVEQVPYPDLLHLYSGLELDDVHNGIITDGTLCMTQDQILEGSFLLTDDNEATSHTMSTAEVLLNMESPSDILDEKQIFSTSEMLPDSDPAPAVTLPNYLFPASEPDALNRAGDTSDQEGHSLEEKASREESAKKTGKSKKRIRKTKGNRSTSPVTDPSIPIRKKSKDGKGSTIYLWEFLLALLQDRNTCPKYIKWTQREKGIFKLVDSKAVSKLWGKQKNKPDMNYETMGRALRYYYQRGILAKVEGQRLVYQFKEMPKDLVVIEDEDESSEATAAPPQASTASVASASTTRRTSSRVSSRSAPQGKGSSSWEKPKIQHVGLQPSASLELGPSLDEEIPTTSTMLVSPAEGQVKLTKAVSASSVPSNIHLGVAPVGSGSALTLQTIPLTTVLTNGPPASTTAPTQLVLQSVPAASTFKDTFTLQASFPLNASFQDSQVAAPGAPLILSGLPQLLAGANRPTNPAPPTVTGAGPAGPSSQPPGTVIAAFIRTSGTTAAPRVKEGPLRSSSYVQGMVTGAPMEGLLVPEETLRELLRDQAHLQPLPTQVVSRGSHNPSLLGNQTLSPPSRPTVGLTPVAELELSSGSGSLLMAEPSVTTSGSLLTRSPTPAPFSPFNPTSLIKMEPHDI
# Chain of ETV1 (P50549 whole entry): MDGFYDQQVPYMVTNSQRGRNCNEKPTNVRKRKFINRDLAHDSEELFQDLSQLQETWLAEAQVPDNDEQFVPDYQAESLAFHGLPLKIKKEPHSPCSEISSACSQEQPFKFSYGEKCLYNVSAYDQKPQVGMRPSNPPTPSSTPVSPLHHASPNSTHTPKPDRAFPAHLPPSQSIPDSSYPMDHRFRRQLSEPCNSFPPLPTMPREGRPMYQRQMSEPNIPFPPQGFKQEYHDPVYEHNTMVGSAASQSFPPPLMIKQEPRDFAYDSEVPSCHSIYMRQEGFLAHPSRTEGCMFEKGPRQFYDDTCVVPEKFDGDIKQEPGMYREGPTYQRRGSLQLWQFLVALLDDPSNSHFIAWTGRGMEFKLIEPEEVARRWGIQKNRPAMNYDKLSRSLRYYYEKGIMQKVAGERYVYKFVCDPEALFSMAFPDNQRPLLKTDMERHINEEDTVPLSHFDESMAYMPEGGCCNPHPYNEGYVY
sequence,measurement,setting,value
ATAAAT,binding signal,[1],"1.14 fold enrichment (6-mer frequency, TF over GST control)"
same,binding signal,[2],"1.15 fold enrichment (6-mer frequency, TF over GST control)"
same,binding signal,[3],"1.15 fold enrichment (6-mer frequency, TF over GST control)"
same,binding signal,[4],"1.15 fold enrichment (6-mer frequency, TF over GST control)"
same,binding signal,[5],"1.15 fold enrichment (6-mer frequency, TF over GST control)"
same,binding signal,[6],"1.14 fold enrichment (6-mer frequency, TF over GST control)"
same,binding signal,[7],"1.2 fold enrichment (6-mer frequency, TF over GST control)"
same,binding signal,[8],"1.23 fold enrichment (6-mer frequency, TF over GST control)"
same,binding signal,[9],"1.22 fold enrichment (6-mer frequency, TF over GST control)"
same,binding signal,[10],"1.11 fold enrichment (6-mer frequency, TF over GST control)"
same,binding signal,[11],"1.22 fold enrichment (6-mer frequency, TF over GST control)"
same,binding signal,[12],"1.41 fold enrichment (6-mer frequency, TF over GST control)"
same,binding signal,[13],"1.16 fold enrichment (6-mer frequency, TF over GST control)"
same,binding signal,[14],"1.16 fold enrichment (6-mer frequency, TF over GST control)"
same,binding signal,[15],"1.17 fold enrichment (6-mer frequency, TF over GST control)"
same,binding signal,[16],"1.13 fold enrichment (6-mer frequency, TF over GST control)"
same,binding signal,[17],"1.24 fold enrichment (6-mer frequency, TF over GST control)"
same,binding signal,[18],"1.75 fold enrichment (6-mer frequency, TF over GST control)"
same,binding signal,[19],"1.13 fold enrichment (6-mer frequency, TF over GST control)"
